In ChEMBL document CHEMBL3988442, “University of Dundee, Small-Polar-MMV Screening Library” (2021):
For part of these data: Measured potencies and affinities stand elsewhere.

How the values were obtained:
Set-up in all cases: scale not given: direction of the effect not stated beside the values
[1] = target: Protein translocase subunit SecA (Escherichia coli (strain K12)) (UniProt P10408); assay: Assay to Identify E. coli SecA ATPase Inhibitors; format: functional; conditions: 30 µM
[2] = target: T1, Ubiquitin-activating enzyme e1, putative (Leishmania donovani (strain BPK282A1)) (UniProt E9BSI1); assay: Leishmania donovani Ubiquitin Activating Enzyme (LdE1); format: functional; conditions: 30 µM
T1 sequence (whole entry): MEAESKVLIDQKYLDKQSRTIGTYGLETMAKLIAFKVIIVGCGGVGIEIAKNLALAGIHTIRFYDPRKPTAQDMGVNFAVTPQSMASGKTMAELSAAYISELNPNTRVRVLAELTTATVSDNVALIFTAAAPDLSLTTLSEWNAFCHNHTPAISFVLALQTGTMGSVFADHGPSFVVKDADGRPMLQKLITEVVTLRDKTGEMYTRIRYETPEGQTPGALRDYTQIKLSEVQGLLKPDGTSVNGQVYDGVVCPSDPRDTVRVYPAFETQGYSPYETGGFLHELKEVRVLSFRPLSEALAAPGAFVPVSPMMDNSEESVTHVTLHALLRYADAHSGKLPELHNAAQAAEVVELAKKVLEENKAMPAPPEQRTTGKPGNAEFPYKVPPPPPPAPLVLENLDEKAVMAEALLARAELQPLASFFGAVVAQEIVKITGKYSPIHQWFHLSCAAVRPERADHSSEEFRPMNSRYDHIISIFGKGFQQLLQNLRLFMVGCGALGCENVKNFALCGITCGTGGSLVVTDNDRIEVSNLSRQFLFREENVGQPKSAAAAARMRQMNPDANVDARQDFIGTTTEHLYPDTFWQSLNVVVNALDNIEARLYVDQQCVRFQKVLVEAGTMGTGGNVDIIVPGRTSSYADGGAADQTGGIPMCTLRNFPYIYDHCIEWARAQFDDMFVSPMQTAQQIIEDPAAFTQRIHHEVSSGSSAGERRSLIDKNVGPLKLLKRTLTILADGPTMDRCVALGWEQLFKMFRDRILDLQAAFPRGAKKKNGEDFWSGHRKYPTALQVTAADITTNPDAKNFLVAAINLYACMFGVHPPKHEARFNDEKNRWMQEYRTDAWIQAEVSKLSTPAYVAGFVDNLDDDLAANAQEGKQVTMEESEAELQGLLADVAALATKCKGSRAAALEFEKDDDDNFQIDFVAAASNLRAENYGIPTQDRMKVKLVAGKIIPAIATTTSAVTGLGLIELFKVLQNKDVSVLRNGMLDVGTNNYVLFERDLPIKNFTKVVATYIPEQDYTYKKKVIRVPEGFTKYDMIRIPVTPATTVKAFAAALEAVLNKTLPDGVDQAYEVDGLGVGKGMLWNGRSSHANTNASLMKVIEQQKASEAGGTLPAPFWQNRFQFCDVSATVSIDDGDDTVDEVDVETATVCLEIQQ

[3] = target: AMP-activated protein kinase, AMPK (Homo sapiens) (UniProt P54646+O43741+P54619+Q9UGJ0+Q9Y478+Q13131+Q9UGI9); assay: AMP-dependent Kinase enzyme assay. An in vitro enzyme assay that detects ADP turnover that is directly proportional to AMPK activity. This uses naive AMPK that is activated during the assay with MK-8722; format: functional; conditions: 30 µM
[4] = target: Sialic acid-binding Ig-like lectin 9 (Homo sapiens) (UniProt Q9Y336); assay: Hs-Siglec9 ALPHAscreen SOP 20170721; conditions: 10 µM
Trypanosoma cruzi = assay: Trypanosoma cruzi phosphomannomutase and mannose-1-phosphate guanylyltransferase assay; format: functional; conditions: 10 µM
[5] = target: T2, Arginase-2, mitochondrial (Homo sapiens) (UniProt P78540); assay: in vitro enzyme assay to detect the production of urea directly proportional to the activity of Arginase II; format: functional; conditions: 33.3 µM; further: in the data most compounds retested in dose-response had high values
T2 sequence (whole entry): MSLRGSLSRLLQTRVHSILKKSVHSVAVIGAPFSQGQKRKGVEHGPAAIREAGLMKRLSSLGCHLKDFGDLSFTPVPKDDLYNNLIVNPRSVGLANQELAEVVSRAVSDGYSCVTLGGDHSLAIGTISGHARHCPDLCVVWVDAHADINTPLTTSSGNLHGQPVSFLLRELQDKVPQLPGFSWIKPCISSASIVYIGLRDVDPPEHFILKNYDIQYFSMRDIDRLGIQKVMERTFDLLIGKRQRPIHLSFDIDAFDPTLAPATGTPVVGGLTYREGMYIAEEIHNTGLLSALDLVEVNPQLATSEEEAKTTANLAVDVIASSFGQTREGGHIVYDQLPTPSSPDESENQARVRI

[6] = target: T3, Proteasome subunit beta (Trypanosoma cruzi) (UniProt O96673); assay: Trypanosoma cruzi proteasome chymotrypsin-like activity (TcProtChymo) assay.; further: in the data most compounds retested in dose-response had high values; format: functional; conditions: 9.37 µM
T3 sequence (whole entry): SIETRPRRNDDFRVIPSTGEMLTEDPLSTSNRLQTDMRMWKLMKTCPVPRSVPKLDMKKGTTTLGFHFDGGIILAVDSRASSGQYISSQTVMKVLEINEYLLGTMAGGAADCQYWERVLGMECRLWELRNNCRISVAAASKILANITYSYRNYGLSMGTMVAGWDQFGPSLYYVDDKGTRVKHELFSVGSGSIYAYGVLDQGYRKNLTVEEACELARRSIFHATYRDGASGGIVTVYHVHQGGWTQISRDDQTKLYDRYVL

Homo sapiens = organism: Homo sapiens; assay: To identify inhibition of the IFN signalling (Jak-Stat) pathway via expression of an eGFP reporter gene under the control of an IFN-stimulated response element (ISRE) containing MxA promoter.; format: functional; conditions: 30 µM
[7] = target: T4, Tyrosyl-tRNA synthetase, putative (Trypanosoma cruzi (strain CL Brener)) (UniProt Q4DSP6); assay: Trypanosoma cruzi tyrosyl tRNA synthetase (TcYRS) _High Tyrosine SOP; format: functional; conditions: 30 µM; further: in the data most compounds retested in dose-response had high values
T4 sequence (whole entry): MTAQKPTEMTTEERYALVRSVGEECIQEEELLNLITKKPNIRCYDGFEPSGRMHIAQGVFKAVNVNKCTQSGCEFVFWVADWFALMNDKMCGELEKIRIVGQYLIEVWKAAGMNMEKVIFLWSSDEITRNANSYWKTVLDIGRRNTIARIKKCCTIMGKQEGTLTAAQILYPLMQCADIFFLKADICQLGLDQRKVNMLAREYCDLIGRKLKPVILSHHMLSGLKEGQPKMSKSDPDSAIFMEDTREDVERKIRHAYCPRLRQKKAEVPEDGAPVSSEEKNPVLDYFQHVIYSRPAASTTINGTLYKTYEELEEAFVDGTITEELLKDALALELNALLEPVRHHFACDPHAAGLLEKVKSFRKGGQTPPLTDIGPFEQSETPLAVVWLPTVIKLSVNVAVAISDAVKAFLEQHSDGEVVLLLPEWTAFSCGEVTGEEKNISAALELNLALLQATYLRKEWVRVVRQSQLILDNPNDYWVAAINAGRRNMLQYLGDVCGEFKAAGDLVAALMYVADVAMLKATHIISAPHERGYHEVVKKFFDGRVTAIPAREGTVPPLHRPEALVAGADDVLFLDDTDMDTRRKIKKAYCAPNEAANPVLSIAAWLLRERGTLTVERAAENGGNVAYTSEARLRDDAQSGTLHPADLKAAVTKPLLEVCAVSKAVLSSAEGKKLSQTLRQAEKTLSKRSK

[8] = target: T4, Tyrosyl-tRNA synthetase, putative (Trypanosoma cruzi (strain CL Brener)); assay: Trypanosoma cruzi tyrosyl tRNA synthetase (TcYRS) SOP; format: functional; conditions: 30 µM
[9] = target: Chromo domain-containing protein 1 (Saccharomyces cerevisiae (strain ATCC 204508 / S288c) (Baker's yeast)) (UniProt P32657); assay: ScCHD-1 Enzyme Inhibition Assay; format: functional; conditions: 30 µM; further: in the data most compounds retested in dose-response had high values
Chain of Chromo domain-containing protein 1 (Saccharomyces cerevisiae (strain ATCC 204508 / S288c) (Baker's yeast)) (P32657 whole entry, the tested form may be a part): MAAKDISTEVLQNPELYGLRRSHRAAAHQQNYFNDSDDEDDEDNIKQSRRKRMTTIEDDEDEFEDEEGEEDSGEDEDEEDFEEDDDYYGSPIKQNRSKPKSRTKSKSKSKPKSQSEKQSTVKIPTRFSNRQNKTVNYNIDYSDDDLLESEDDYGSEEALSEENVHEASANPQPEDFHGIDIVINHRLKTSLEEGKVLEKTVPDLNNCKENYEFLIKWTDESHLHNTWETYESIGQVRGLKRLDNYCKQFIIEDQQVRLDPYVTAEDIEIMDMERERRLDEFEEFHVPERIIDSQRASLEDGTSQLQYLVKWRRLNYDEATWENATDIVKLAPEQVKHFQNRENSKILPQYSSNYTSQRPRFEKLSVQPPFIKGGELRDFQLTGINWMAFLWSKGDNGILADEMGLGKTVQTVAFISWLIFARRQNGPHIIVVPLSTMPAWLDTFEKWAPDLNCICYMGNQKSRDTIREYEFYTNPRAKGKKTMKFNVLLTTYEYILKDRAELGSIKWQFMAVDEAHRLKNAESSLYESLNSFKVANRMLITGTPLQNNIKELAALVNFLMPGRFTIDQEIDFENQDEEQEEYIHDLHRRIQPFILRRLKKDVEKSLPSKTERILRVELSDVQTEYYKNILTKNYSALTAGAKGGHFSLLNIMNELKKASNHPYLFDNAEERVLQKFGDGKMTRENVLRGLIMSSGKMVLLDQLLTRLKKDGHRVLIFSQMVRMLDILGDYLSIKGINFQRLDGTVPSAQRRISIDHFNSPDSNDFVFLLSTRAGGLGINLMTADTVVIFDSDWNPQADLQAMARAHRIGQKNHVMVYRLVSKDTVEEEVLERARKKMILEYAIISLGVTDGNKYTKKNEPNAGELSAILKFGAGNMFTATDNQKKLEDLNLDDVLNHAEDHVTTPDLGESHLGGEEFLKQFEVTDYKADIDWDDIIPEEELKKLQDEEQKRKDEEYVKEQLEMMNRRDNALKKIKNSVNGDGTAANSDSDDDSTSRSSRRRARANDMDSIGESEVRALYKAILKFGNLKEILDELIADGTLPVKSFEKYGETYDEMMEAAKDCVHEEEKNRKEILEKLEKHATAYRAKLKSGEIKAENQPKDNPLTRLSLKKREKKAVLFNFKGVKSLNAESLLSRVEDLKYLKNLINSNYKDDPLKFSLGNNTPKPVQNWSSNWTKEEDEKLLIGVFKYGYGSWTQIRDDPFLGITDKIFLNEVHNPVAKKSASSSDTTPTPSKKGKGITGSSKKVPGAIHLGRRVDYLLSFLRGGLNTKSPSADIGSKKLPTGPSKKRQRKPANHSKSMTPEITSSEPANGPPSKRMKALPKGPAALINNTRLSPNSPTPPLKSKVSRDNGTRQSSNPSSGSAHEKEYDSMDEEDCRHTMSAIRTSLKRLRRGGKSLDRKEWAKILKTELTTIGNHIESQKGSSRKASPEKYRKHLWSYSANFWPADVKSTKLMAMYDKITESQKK

Chain of Protein translocase subunit SecA (Escherichia coli (strain K12)) (P10408 whole entry): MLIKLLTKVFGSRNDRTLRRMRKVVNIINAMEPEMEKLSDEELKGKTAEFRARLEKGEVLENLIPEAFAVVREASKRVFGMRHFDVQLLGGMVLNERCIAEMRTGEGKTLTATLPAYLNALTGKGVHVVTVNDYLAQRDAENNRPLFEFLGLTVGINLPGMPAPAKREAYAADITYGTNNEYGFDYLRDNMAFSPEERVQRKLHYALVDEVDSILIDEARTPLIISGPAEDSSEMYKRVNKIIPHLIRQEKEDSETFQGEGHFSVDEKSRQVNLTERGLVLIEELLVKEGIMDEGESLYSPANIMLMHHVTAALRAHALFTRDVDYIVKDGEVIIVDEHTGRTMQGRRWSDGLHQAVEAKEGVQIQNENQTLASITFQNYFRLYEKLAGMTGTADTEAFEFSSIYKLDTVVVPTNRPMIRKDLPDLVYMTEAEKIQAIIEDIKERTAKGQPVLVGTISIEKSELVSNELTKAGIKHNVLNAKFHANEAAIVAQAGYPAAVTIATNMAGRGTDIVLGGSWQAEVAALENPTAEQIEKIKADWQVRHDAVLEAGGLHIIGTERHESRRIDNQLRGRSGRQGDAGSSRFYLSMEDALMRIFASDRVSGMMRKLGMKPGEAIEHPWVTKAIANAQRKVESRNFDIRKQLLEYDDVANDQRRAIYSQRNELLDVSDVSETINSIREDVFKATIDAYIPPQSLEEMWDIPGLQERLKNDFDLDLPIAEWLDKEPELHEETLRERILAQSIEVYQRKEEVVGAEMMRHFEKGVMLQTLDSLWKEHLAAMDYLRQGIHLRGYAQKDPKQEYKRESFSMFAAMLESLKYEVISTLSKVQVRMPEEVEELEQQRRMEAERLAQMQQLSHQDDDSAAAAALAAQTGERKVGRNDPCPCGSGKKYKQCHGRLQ
Chain of Sialic acid-binding Ig-like lectin 9 (Homo sapiens) (Q9Y336 whole entry): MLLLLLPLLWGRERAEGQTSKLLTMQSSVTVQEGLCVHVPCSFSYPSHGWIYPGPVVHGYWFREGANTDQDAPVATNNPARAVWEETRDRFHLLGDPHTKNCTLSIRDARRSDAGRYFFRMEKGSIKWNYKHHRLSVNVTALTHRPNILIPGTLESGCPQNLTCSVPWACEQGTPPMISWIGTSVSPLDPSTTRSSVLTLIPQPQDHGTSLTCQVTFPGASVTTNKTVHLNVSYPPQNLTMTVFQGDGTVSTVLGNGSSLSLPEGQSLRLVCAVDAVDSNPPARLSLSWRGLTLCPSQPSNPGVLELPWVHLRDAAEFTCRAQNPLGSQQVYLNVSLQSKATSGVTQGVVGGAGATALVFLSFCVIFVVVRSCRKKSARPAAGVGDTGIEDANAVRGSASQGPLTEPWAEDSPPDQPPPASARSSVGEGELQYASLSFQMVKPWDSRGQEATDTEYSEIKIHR

SMILES | Percent Effect [1] [%] | Percent Effect [2] [%] | Percent Effect [3] [%] | Percent Effect [4] [%] | Percent Effect (Trypanosoma cruzi) [%] | Percent Effect [5] [%] | Percent Effect [6] [%] | Percent Effect (Homo sapiens) [%] | Percent Effect [7] [%] | Percent Effect [8] [%] | Percent Effect [9] [%]
O=C(NCC1CC1)[C@H]1C[C@H]2OCC[C@H]2N(Cc2ccoc2)C1 | -0.0445 | 21.6 | 4.14 | -14 | 1.86 | 6.69 | 6.09 | 32.6 | 3.24 | 15.4 | -0.46
CCn1ccnc1CN1CCN(CCOc2ccccc2OC)CC1 | -1.18 | 0 | -0.305 | 3.72 | 6.39 | 4.21 | 8.19 | 7.16 | 0.49 | 7.32 | -2.76
CCS(=O)(=O)N1CCC2(CCC2NC(=O)c2ccn(C)c2)CC1 (stereo unspecified) | -3.75 | 10.8 | 1.1 | -0.914 | 3.62 | -6.69 | 18.8 | -26 | 4.32 | 15.4 | -3.62
O=C(N1CCCC1)N1CCO[C@H]2[C@@H](Oc3ccccn3)CC[C@@H]21 | 0.00913 | 2.67 | 13.9 | -0.922 | -4.92 | 4.43 | -1.85 | 12.7 | 4.25 | 3.85 | 1.67
Cc1ncc(CNC(=O)Nc2cc(C(F)(F)F)c[nH]c2=O)s1 | -6.87 | -1.39 | -10.2 | -4.64 | -5.34 | 2.65 | 18.2 | -11.2 | -1.05 | -2.56 | 0.478
CCc1nc(CCNC(=O)Nc2cc(C(N)=O)sc2C)cs1 | -6.09 | 0 | -8.97 | -2.52 | -4.19 | -1.56 | 3.14 | 19.9 | -0.546 | -3.7 | 4.38
O=C(c1cnccn1)N1CCN2C[C@H](OCc3ccccn3)C[C@H]2C1 | -0.668 | 0 | 2.67 | 7.25 | -3.09 | 0.538 | 13 | -9.74 | 1.04 | -2.5 | 3.56
NC(=O)COc1ccc(CNCc2ccc(F)c(F)c2)cc1 | -4.2 | 6.94 | 2.35 | -0.752 | 0.486 | 3.53 | 11.2 | -7.28 | 7.37 | 7.69 | -2.75
CCc1nc(CN(C)C2CCN(CCn3cc(C#N)cn3)C2)no1 (stereo unspecified) | 1.6 | 13.5 | -2.36 | -1.05 | -7.64 | -13.6 | 17.5 | 23.4 | 4.43 | 6.17 | -5.98
COCC(NC(=O)c1ccc[nH]1)c1cccc(C(F)(F)F)c1 (stereo unspecified) | -6.18 | 2.74 | -4.37 | 35.1 | 9.01 | 32.3 | 4.79 | 3.46 | 0 | 10 | -5.6
COc1cccc(CN2CCCC(Nc3cccc(F)c3)C2)c1O (stereo unspecified) | -5.42 | 10.8 | -4 | 18.7 | 7.33 | 2.23 | 5.24 | 0.464 | 3.23 | 11.1 | -12.4
CC(C)(C)c1ncc2c(n1)CN(C(=O)c1ccncc1)C2 | -2.88 | 5.48 | -0.32 | 6.45 | -3.57 | -3.19 | 17.7 | -6.92 | 9.38 | 16.1 | -0.422
Cc1ccc(CC2CCCN2CC(=O)NCc2cccnc2)cc1 (stereo unspecified) | -4.01 | 2.63 | 5.21 | 3.98 | 1.66 | -5.92 | 14.1 | -8.66 | 4.25 | 13 | -4.98
COc1cccc(OCCNCc2c(C)nn(C)c2N(C)C)c1 | -5.35 | 5.26 | -9.94 | 10.1 | 1.5 | 1.92 | 7.69 | -12 | 4.41 | 19.5 | -8.18
COc1ccc(-c2nnc(SCC(=O)NCC(C)C)[nH]2)c(OC)c1 | -5.51 | 18.4 | 1.07 | -1.8 | 4.97 | 4.73 | 15.8 | 12.1 | 3.19 | 18.2 | -1.07
Cc1ccc(C)c(NC(=O)N(C)Cc2cnn(C)c2)c1 | -3.08 | 21.6 | -1.59 | -5.73 | -5.94 | -0.401 | 11.3 | 20.3 | 7.39 | 16.1 | -4.13
COc1ccc(C(=O)N2CCC(Nc3ccc(C)nn3)CC2)c(F)c1 | -1.36 | 1.27 | 3.77 | -1.89 | -4.21 | 2.8 | 12.7 | 25.4 | 7.29 | -2.53 | -10.7
O=C(CSc1nc2c(cnn2CCO)c(=O)[nH]1)N1CCCCCC1 | 1.99 | 8.22 | -8.26 | 4.22 | -3.33 | 3.18 | 11.4 | 14.3 | 4.3 | 10 | -2.48
CC(=O)N(Cc1ncc(C)o1)C1CCN(Cc2ccncc2Cl)C1 (stereo unspecified) | -2.28 | 15.6 | -3.8 | -0.636 | 3.62 | 1.05 | 11.2 | -2.79 | 11.4 | 30.6 | -18.4
CCc1nc(CN2CCCC(N(C)Cc3cnc(C)s3)C2)no1 (stereo unspecified) | -0.97 | -5.48 | -1.7 | 3.08 | 0.979 | 0.455 | 18.8 | -15.8 | 2.15 | 0 | -0.829
Cc1cccc(C2(CNC(=O)CCNS(C)(=O)=O)CCCC2)c1 | -6.74 | 15.2 | -3.25 | 11.3 | 4.44 | -11 | 6.31 | -4.41 | 5.42 | 8.86 | -5.61
